According to PubChem BioAssay (NCATS):
Values joined by “and” are separate entries in the source; they are usually repeats but may differ in a detail not shown here. Equal entries are not always repeated. Inconclusive results are not listed. A number with no mark means an inactive call. Calls follow the shape of the dose curve; as a rule, active = well fitted curve in the direction sought with a large enough effect; inconclusive = small, poorly fitted or top-dose-only effect, or another doubt; inactive = no such curve, though single readings can be large or run the other way.

test: qHTS Assay for Identifying Gametocytocidal Compounds (AID 743244);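 also: actives lower the fluorescent signal which means gametocytes are killed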; settings: P. falciparum 3D7 stage III-V gametocytes, alamarBlue, 72 h; max response: hits give low values
Method in brief: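 A resazurin-based viability read-out was applied to mature P. falciparum gametocytes: 72 h compound treatment, then 24 h dye incubation, with falling fluorescence signalling gametocytocidal effect.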
% is scaled to controls: 0 for no effect and ±100 for the full control effect.

Row | SMILES | max response
1 | O=[N+]([O-])c1c(Cl)cccc1-c1c[nH]cc1Cl | 0.263%
2 | Cc1ncc(COP(=O)(O)O)c(CN)c1O | -10.8%
3 | CSCCC(N)C(=O)O (stereo not drawn) | -5.15%
4 | NCCCC[C@H](N)C(=O)O | 5.86%
5 | OCC1(CO)COC(C(Cl)(Cl)Cl)OC1 | 24.4%
6 | O=P(O)(O)OC[C@H]1O[C@](O)(COP(=O)(O)O)[C@@H](O)[C@@H]1O | 2.17%
7 | COc1cc2c(cc1OC)[C@@H](Cc1cc(OC)c(OC)c(OC)c1)[N+](C)(CCCOC(=O)CC/C=C/CCC(=O)OCCC[N+]1(C)CCc3cc(OC)c(OC)cc3[C@H]1Cc1cc(OC)c(OC)c(OC)c1)CC2 (stereo partly drawn) | 7.25% and 6.59%
8 | FC(F)(F)C(F)(F)C(F)(F)C(F)(F)C(F)(F)C(F)(F)F | 13.2%
